Source: PubChem BioAssay AID1159580 (chemical genetic matrix, 2015)
Values joined by “and” are separate entries in the source; they are usually repeats but may differ in a detail not shown here. Equal values may be shown once. Among all 5,500 compounds or so, about 2,000 (36%) were called active. Roughly 18% stayed inconclusive and do not appear here. Cut-off read from the data, not from the text of the source: active = normalized growth mostly below about 0.91 (no sharp cut-off); inconclusive = no clear call, values can overlap the other calls; inactive = mostly above about 0.92. The list shows a part of the results.

Test: chemical genetic growth profiling, strain panel (AID 1159580);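 note: tested at 20 µM; growth read once vehicle control cultures reached saturation at 30 °C; 1 = growth at the plate median or of vehicle wells; lower values mean less growth of the strain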
Details: S. cerevisiae deletion strains, growth OD

Measured: normalized growth

COc1ccc2c(c1)[nH]c1c(C)nccc12
inactive: locus YAL013W, strain DEP1, hits give low values 1.02 | locus YAL021C, strain ccr4, hits give low values 0.978 | locus YAL026C, strain drs2, hits give low values 1 | locus YAL030W, strain snc1, hits give low values 1 | locus YBL061C, strain skt5, hits give low values 0.993 | locus YBR009C, strain hhf1, hits give low values 0.992 | locus YBR021W, strain FUR4, hits give low values 1.03 | locus YBR023C, strain chs3, hits give low values 1 | locus YBR171W, strain sec66, hits give low values 0.987 | locus YBR229C, strain ROT2, hits give low values 1.02 | locus YBR231C, strain swc5, hits give low values 0.994 | locus YBR279W, strain paf1, hits give low values 0.991 | locus YCL011C, strain gbp2, hits give low values 1.01 | locus YCL016C, strain dcc1, hits give low values 1 | locus YCL029C, strain bik1, hits give low values 0.968 | locus YCL061C, strain MRC1, hits give low values 0.994 | locus YCL069W, strain vba3, hits give low values 0.995 | locus YCR088W, strain abp1, hits give low values 1 | locus YDL005C, strain med2, hits give low values 0.994 | locus YDL035C, strain GPR1, hits give low values 0.998 | locus YDL040C, strain nat1, hits give low values 0.995 | locus YDL074C, strain BRE1, hits give low values 1.03 | locus YDL101C, strain DUN1, hits give low values 1.01 | locus YDL134C, strain PPH21, hits give low values 1.02 | locus YDL185W, strain tfp1, hits give low values 0.968 | locus YDL192W, strain arf1, hits give low values 0.979 | locus YDR001C, strain nth1, hits give low values 0.991 | locus YDR069C, strain doa4, hits give low values 0.997 | locus YDR101C, strain arx1, hits give low values 0.987 | locus YDR137W, strain rgp1, hits give low values 1.01 | locus YDR150W, strain NUM1, hits give low values 0.978 | locus YDR159W, strain sac3, hits give low values 1.01 | locus YDR162C, strain NBP2, hits give low values 1.02 | locus YDR195W, strain ref2 1.01 | locus YDR297W, strain sur2, hits give low values 0.999 | locus YDR318W, strain mcm21, hits give low values 0.986 | locus YDR334W, strain swr1, hits give low values 0.991 | locus YDR335W, strain msn5, hits give low values 0.994 | locus YDR388W, hits give low values 0.98 | locus YDR392W, strain spt3, hits give low values 0.991 | locus YDR502C, strain sam2, hits give low values 0.995 | locus YEL003W, strain gim4, hits give low values 0.988 | locus YEL037C, strain rad23, hits give low values 0.991 | locus YEL061C, strain CIN8 (second series), hits give low values 0.99 | locus YEL061C, strain CIN8, hits give low values 1.01 | locus YER015W, strain faa2, hits give low values 0.988 | locus YER016W, strain bim1, hits give low values 0.997 | locus YER110C, hits give low values 0.969 | locus YER111C, strain swi4, hits give low values 0.998 | locus YER155C, strain BEM2 (second series), hits give low values 0.95 | locus YER155C, strain BEM2, hits give low values 1.01 | locus YER167W, strain BCK2, hits give low values 1 | locus YFR010W, strain ubp6, hits give low values 0.982 | locus YGL078C, strain dbp3, hits give low values 0.972 | locus YGL086W, strain mad1, hits give low values 0.981 | locus YGL167C, strain pmr1, hits give low values 0.991 | locus YGL173C, strain kem1, hits give low values 0.999 | locus YGL227W, strain vid30, hits give low values 0.984 | locus YGL240W, strain doc1, hits give low values 0.989 | locus YGL248W, strain PDE1, hits give low values 1.02 | locus YGL253W, strain hxk2, hits give low values 0.995 | locus YGR078C, strain PAC10, hits give low values 1.03 | locus YGR135W, strain pre9, hits give low values 0.981 | locus YGR229C, strain SMI1, hits give low values 1.07 | locus YGR252W, strain gcn5, hits give low values 0.931 | locus YHR013C, strain ard1, hits give low values 1.01 | locus YHR027C, strain rpn1, hits give low values 0.991 | locus YHR030C, strain SLT2, hits give low values 1.01 and 1.02 | locus YHR079C, strain IRE1 (second series), hits give low values 0.988 | locus YHR079C, strain IRE1, hits give low values 1.03 | locus YHR094C, strain hxt1, hits give low values 0.963 | locus YHR129C, strain ARP1, hits give low values 1.01 | locus YHR142W, strain chs7, hits give low values 1.01 | locus YHR200W, strain rpn10, hits give low values 0.97 | locus YIL066C, strain RNR3, hits give low values 1.02 | locus YIL073C, strain SPO22, hits give low values 0.887 | locus YIL125W, strain kgd1, hits give low values 0.986 | locus YIR030C, strain dcg1, hits give low values 0.994 | locus YJL092W, strain hpr5, hits give low values 0.996 | locus YJL095W, strain BCK1 (second series), hits give low values 1 | locus YJL095W, strain BCK1, hits give low values 1.07 and 1.01 | locus YJL115W, strain asf1, hits give low values 0.979 | locus YJL129C, strain trk1, hits give low values 0.987 | locus YJL134W, strain LCB3, hits give low values 1.01 | locus YJL154C, strain vps35, hits give low values 1 | locus YJL164C, strain tpk1, hits give low values 0.997 | locus YJL166W, strain qcr8, hits give low values 0.991 | locus YJL168C, strain set2, hits give low values 0.996 | locus YJL187C, strain SWE1 (second series), hits give low values 1.01 | locus YJR043C, strain POL32, hits give low values 0.989 | locus YJR066W, strain TOR1, hits give low values 0.972
